This is an account of results in PubChem BioAssay (NCI).

Compounds without any hit were thinned out: in the full panel of roughly 83,000, 20% have a hit.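 Plates (96-well) were seeded with cells, treated with compound at one concentration, and incubated for 48 hours before percent growth was determined.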 Values without a mark were called inactive. Calls of active or inactive are those of the source. Rule for the calls: active = growth percent below 10; inactive = the rest.

Test systems include DU-145 prostate; K-562 leukemia; MALME-3M melanoma; MDA-MB-231 breast; RXF 393 renal; SF-268 CNS; SF-295 CNS; SF-539 CNS; UACC-257 melanoma; M14 melanoma; HCT-15 colon; HT29 colon; SNB-75 CNS; SNB-19 CNS; U251 CNS; PC-3 prostate; SK-MEL-5 melanoma; UACC-62 melanoma; LOX IMVI melanoma; SK-MEL-28 melanoma.
What all share (assay): NCI-60 one-dose screen, 48 h (100 = growth as untreated, 0 = no growth, -100 = all killed)
Common to all, as to conditions: 10 µM unless noted

On to `Nc1c(C(=O)Nc2ccncc2)sc2nc3c(cc12)CCCCCC3`, for which the growth in the assay on DU-145 prostate was 93.2%; in the assay on K-562 leukemia, 64%; in the assay with MALME-3M melanoma, 108%; with MDA-MB-231 breast, 103%; with RXF 393 renal it was 88.5%; in the assay with SF-268 CNS it was 100%. Further, the growth in the assay on SF-295 CNS was 82.3%; in the assay with SF-539 CNS it was 79.9%; in the assay with UACC-257 melanoma, 91.1%; in the assay on M14 melanoma it was 100%; in the assay on HCT-15 colon, 63.5%; in the assay on HT29 colon it was 41.9%. Also, the growth in the assay on SNB-75 CNS is 84.2%; with SNB-19 CNS, 84.1%; with U251 CNS it was 76.2%; in the assay on PC-3 prostate, 90.3%; in the assay on SK-MEL-5 melanoma, 56.8%; with UACC-62 melanoma, 89.6%. The results for the growth in the assay with LOX IMVI melanoma and with SK-MEL-28 melanoma were 84.8% and 88.6%, respectively.
Regarding `COc1ccc(/C=C2\C(=O)N=C3N2NC(c2cc(Br)ccc2O)C=C(C)N3c2ccccc2)cc1` (stereo not given), the growth was 104% in the assay with DU-145 prostate; 97.3% with K-562 leukemia; 92.2% in the assay with MALME-3M melanoma; 92.8% in the assay with MDA-MB-231 breast; 97.7% in the assay on RXF 393 renal; 100% in the assay with SF-268 CNS. For the same molecule, the growth with SF-295 CNS is 101%; in the assay on SF-539 CNS it was 99.9%; with UACC-257 melanoma, 96.7%; in the assay with M14 melanoma it was 98.8%; in the assay with HCT-15 colon, 103%; in the assay on HT29 colon, 106%. Moreover, the growth in the assay with SNB-75 CNS was 99%; in the assay on SNB-19 CNS it was 93.8%; with U251 CNS, 93.8%; in the assay with PC-3 prostate, 92.1%; with SK-MEL-5 melanoma, 97%; in the assay with UACC-62 melanoma, 90.6%. In addition, the growth in the assay with LOX IMVI melanoma is 95%; in the assay on SK-MEL-28 melanoma, 99.1%.
Regarding `O=C(CSc1nc2ccc([N+](=O)[O-])cc2[nH]1)Nc1ccc(F)cc1`, the growth was 66.8% in the assay with DU-145 prostate; 42.1% with K-562 leukemia; 36.3% in the assay with MALME-3M melanoma; 80.3% in the assay with MDA-MB-231 breast; 87.8% in the assay with RXF 393 renal; 68.8% in the assay on SF-268 CNS. Besides, the growth is 52.1% in the assay on SF-295 CNS; 79.8% in the assay on SF-539 CNS; 44.5% in the assay with UACC-257 melanoma; 59.9% in the assay on M14 melanoma; 64.9% with HCT-15 colon; 71.6% in the assay with HT29 colon. Moreover, the growth in the assay on SNB-75 CNS was 51.1%; with SNB-19 CNS, 69.2%; in the assay with U251 CNS it was 45.7%; with PC-3 prostate, 54.9%; in the assay with SK-MEL-5 melanoma it was 32.5%; in the assay on UACC-62 melanoma, 25.1%. Also, the values for the growth in the assay with LOX IMVI melanoma and in the assay on SK-MEL-28 melanoma were 64.8% and 61.8%, respectively.
In the case of `CCOC(=O)c1nc(Nc2ccc(NC(=O)Nc3ccc(F)cc3)cc2)c2ccccc2n1`, the growth in the assay on DU-145 prostate was 108%; with K-562 leukemia, 102%; in the assay with MALME-3M melanoma, 92.6%; with MDA-MB-231 breast it was 95.9%; in the assay with RXF 393 renal it was 93.2%; in the assay on SF-268 CNS it was 98.3%. In addition, the growth in the assay with SF-295 CNS is 99.8%; with SF-539 CNS, 99.9%; in the assay on UACC-257 melanoma, 103%; in the assay with M14 melanoma, 97%; with HCT-15 colon, 100%; in the assay on HT29 colon it was 106%. Further, the growth was 78.7% in the assay with SNB-75 CNS; 98% with SNB-19 CNS; 103% in the assay with U251 CNS; 103% with PC-3 prostate; 93.9% with SK-MEL-5 melanoma; 101% in the assay with UACC-62 melanoma. For the same molecule, the growth with LOX IMVI melanoma is 90.9%; in the assay with SK-MEL-28 melanoma, 105%.
Turning to `O=C(Cn1cc(CN2C(=O)c3ccccc3S2(=O)=O)nn1)Nc1nc2ccccc2s1`, the growth in the assay with DU-145 prostate is 108%; in the assay on K-562 leukemia it was 101%; with MALME-3M melanoma it was 95%; in the assay on MDA-MB-231 breast it was 108%; in the assay with RXF 393 renal, 117%; in the assay with SF-268 CNS it was 97.3%. In addition, the growth in the assay on SF-295 CNS is 101%; with SF-539 CNS, 98.4%; with UACC-257 melanoma it was 101%; with M14 melanoma it was 103%; in the assay with HCT-15 colon, 107%; in the assay with HT29 colon, 97.9%. In addition, the growth is 81.2% in the assay on SNB-75 CNS; 98.1% in the assay on SNB-19 CNS; 98.7% in the assay with U251 CNS; 93.2% in the assay with PC-3 prostate; 104% in the assay on SK-MEL-5 melanoma; 97.5% in the assay with UACC-62 melanoma. Also, the growth in the assay with LOX IMVI melanoma is 92.5%; in the assay on SK-MEL-28 melanoma, 106%.
As to `CCNC(=O)c1[nH]cc(-c2ccccc2)c1-c1cc(OC)c2c(c1OC)OCO2`, the growth was 112% in the assay with DU-145 prostate; 94% in the assay with K-562 leukemia; 110% in the assay on MALME-3M melanoma; 97.2% with MDA-MB-231 breast; 102% with RXF 393 renal; 97.6% in the assay with SF-268 CNS. The growth was 100% in the assay with SF-295 CNS; 102% in the assay on SF-539 CNS; 102% with UACC-257 melanoma; 95.8% with M14 melanoma; 103% in the assay with HCT-15 colon; 112% with HT29 colon. Further, the growth was 91.4% in the assay with SNB-75 CNS; 98.6% in the assay on SNB-19 CNS; 103% with U251 CNS; 93.1% in the assay on PC-3 prostate; 89.8% in the assay on SK-MEL-5 melanoma; 92.2% in the assay on UACC-62 melanoma. Further, the growth in the assay on LOX IMVI melanoma is 95.1%; in the assay with SK-MEL-28 melanoma it was 108%.
For `Oc1c(Cl)cc(Cl)c2ccc(Cn3cc(-c4cc(F)cc(F)c4)nn3)nc12`, the growth with DU-145 prostate is 58.5%; in the assay with K-562 leukemia, 7.96% (active); in the assay with MALME-3M melanoma, 37.2%; in the assay with MDA-MB-231 breast it was 97.9%; with RXF 393 renal, 25.6%; in the assay with SF-268 CNS it was 97.2%. The growth was 100% in the assay on SF-295 CNS; 65.8% with SF-539 CNS; 60.4% in the assay with UACC-257 melanoma; 61.5% with M14 melanoma; 41.9% with HCT-15 colon; 68.5% with HT29 colon. Besides, the growth is 58.6% with SNB-75 CNS; 94.1% in the assay on SNB-19 CNS; 96.2% in the assay with U251 CNS; 84.8% with PC-3 prostate; 98.5% with SK-MEL-5 melanoma; 74.1% with UACC-62 melanoma. The growth in the assay with LOX IMVI melanoma was 20.8%; in the assay on SK-MEL-28 melanoma it was 61.4%.
